High-throughput results as filed in PubChem BioAssay.
An excerpt weighted towards active compounds, which were near 0.9% of everything screened.
Texas Red fluor: qHTS Assay for Spectroscopic Profiling in Texas Red Spectral Region | 0.06% of 59,000 active | Compound fluorescence, Texas Red channel, 547/618 nm; stronger effect = higher value | AID 587, 2007 | max dye-equivalent concentration, M; in the data active = max dye-equivalent concentration above about 10 nM; inconclusive = between about 1.1 nM and that limit
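qHTS profiling of intrinsic compound fluorescence; 100 mM Tris pH 8.0; 15 min RT; ex 547 / em 618 nm; response expressed as Texas Red dye-equivalent concentration from six-point plate standard.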
Rhodamine fluor: qHTS Assay for Spectroscopic Profiling in Rhodamine Spectral Region; max dye-equivalent concentration, M; Rhodamine-region fluorescence, 547/598 nm, Tris buffer; stronger effect = higher value; 0.05% of 59,000 active; AID 594, 2007; in the data active = max dye-equivalent concentration above about 11 nM; inconclusive = between about 1.1 nM and that limit
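Intrinsic compound fluorescence, ex 547 / em 598 nm, CCD imager. Tris 100 mM pH 8.0; 15 min RT. Output = rhodamine dye-equivalent concentration at each compound concentration.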
A488 fluor: qHTS Assay for Spectroscopic Profiling in A488 Spectral Region; compound autofluorescence, A488 spectral region, dye equivalency; Compound Type: qHTS ECL - MLSMR; max dye equivalency, M; 0.1% of 59,000 active
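Compounds pin-transferred into 100 mM Tris buffer, pH 8.0, incubated 15 min at room temperature, then imaged with 480 nm excitation/540 nm emission filters. Fluorescence converted to Alexa 488 dye-equivalent concentration via an on-plate six-point A488 standard curve.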
Resorufin fluor: qHTS Assay for Spectroscopic Profiling in Resorufin Spectral Region; Compound fluorescence, resorufin region 547/598 nm, buffer; stronger effect = higher value; 0.04% of 59,000 active; max dye-equivalent concentration, M; AID 588, 2007
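Dye-equivalent concentration values derive from comparing each well's 547/598 nm fluorescence against resorufin standards included on every plate. Incubation was 15 min at room temperature in 100 mM Tris, pH 8.0.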
A647 fluor: qHTS Assay for Spectroscopic Profiling in A647 Spectral Region; Compound fluorescence, A647 channel (570/671 nm), Tris buffer; max dye-equivalent concentration, M; 59,000 tested, under 10 active
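Fluorescence read (570 nm ex, 671 nm em) after 15 min RT incubation of compounds in 100 mM Tris buffer, pH 8.0; values expressed as dye-equivalent concentration against a six-point A647 standard series on each plate.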
Fluorescein fluor: qHTS Assay for Spectroscopic Profiling in Fluorescein Spectral Region. AID 593, 2007. max fluorescein-equivalent concentration, M. 0.91% of 59,000 active. Compound autofluorescence, 480/540 nm, fluorescein-equivalent; stronger effect = higher value; in the data active = max fluorescein-equivalent concentration above about 10 nM; inconclusive = between about 1.1 nM and that limit
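Tris 100 mM pH 8.0; 15 min RT; CCD read, ex 480/em 540 nm. Output: fluorescein-equivalent concentration per compound concentration, from six-point dye series on each plate.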
Numbers stand for hits; n = inactive; u = inconclusive; ! = a repeat was not active. Unless noted, no rule for the calls is given here.

SMILES	Texas Red fluor	Rhodamine fluor	A488 fluor	Resorufin fluor	A647 fluor	Fluorescein fluor
Nc1c(C(=O)Nc2ccccc2)sc2nc(-c3ccco3)ccc12	u	n	n	n	n	1.6e-08M
O=C(O)[C@@H]1[C@@H]2C[C@H]3c4[nH]c5ccccc5c4CCN3C[C@@H]2CC[C@@H]1O	n	n	n	n	n	1.67e-08M!
COc1ccc(C(=O)N2CCC3(CCCN(Cc4ccccc4)C3)CC2)cc1	n	n	n	n	n	u
O=C(/C=C\c1ccc(O)cc1)c1ccc(O)cc1O	u	n	u	n	n	3.71e-08M
COc1ccccc1CNc1ncnc2ccc(-c3ccoc3)cc12	n	n	n	n	n	n
CN(CCO)C(=O)c1cccc2c1-c1ccccc1C2=O	n	n	n	n	n	n
CCCc1cc(COC)c(C#N)c(=O)[nH]1	n	n	n	n	n	n
Brc1ccc(-c2nnc3sc(CN4CCC5(CC4)OCCO5)cn23)cc1	n	n	n	n	n	1.1e-08M
N#Cc1c(N)sc(=S)c2c1CCCC2	u	n	u	n	n	6.77e-08M
CCC(=O)c1ccc(OCC(=O)N2CCc3cc(OC)c(OC)cc3C2)cc1	n	n	n	n	n	u
CS(=O)(=O)Nc1cccc(-c2nc(Nc3ccncc3)c3ccccc3n2)c1	n	n	n	n	n	n
O=S(=O)(CCn1cccc1)CCn1cccc1	n	n	n	n	n	1.01e-08M
Cc1cc(C)n(-c2nc3c(c(=O)[nH]c(=O)n3C)n2Cc2ccccc2)n1	n	n	n	n	n	u
CN[C@@H](CC(C)C)C(=O)N[C@@H]1C(=O)N[C@H](CC(N)=O)C(=O)N[C@H]2C(=O)N[C@H]3C(=O)N[C@H](C(=O)N[C@H](C(=O)O)c4cc(O)cc(O)c4-c4cc3ccc4O)[C@H](O)c3ccc(c(Cl)c3)Oc3cc2cc(c3O[C@@H]2O[C@@H](CO)[C@@H](O)[C@@H](O)[C@H]2O[C@H]2C[C@](C)(N)[C@H](O)[C@H](C)O2)Oc2ccc(cc2Cl)[C@@H]1O	n	n	n	n	n	u
CCOC(=O)c1cnc(-n2nc(C)cc2C)nc1Nc1ccc(N(C)C)cc1	u	n	n	n	n	u
CCOC(=O)C1=C(C)OC(N)=C(C#N)C1c1cc(OC)c2c(c1)OCO2 (centres undefined)	n	n	n	n	n	u
CC1=c2c(oc3cc(O)c(Nc4c(C)cc(O)cc4O)c(C)c23)=CC(=O)C1=Nc1c(C)cc(O)cc1O	2.63e-07M	1.17e-07M	n	7.41e-08M	n	1.47e-08M
c1ccc(N2CCN(c3nc4ccccc4n4nnnc34)CC2)cc1	n	n	n	n	n	1.85e-08M
C[n+]1cc2c3c(ccc2c2ccc4cc5c(cc4c21)OCO5)OCO3	n	u	u	n	n	2.96e-08M
O=C(O)[C@H](/C=C\c1ccccc1)c1ccccc1	n	n	n	n	n	n
Nc1nc(N)c(N=Nc2ccc(C(=O)O)c(O)c2)c(N)n1	n	n	n	n	n	1.4e-08M
C[C@H](N)C(=O)OC(C)(C)Cc1ccc(Cl)cc1	n	n	n	n	n	u
CCCC(=O)Nc1ccc(NC(=O)c2ccccc2Cl)nc1	n	n	n	n	n	1.1e-08M
CCOc1cc(C2C(C#N)=C(N)OC(C)=C2C(C)=O)cc(Br)c1O (centres undefined)	n	n	1.24e-08M	n	n	1.92e-07M
O=C(c1cccc(F)c1)N1CCC2(CCCN(C(c3ccccc3)c3ccccc3)C2)CC1	n	n	n	n	n	u
SMILES	Texas Red fluor	Rhodamine fluor	A488 fluor	Resorufin fluor	A647 fluor	Fluorescein fluor
O=C(O)[C@H]1CCCC[C@@H]1C(=O)Nc1nc2ccccc2[nH]1	n	n	n	n	n	n
COc1c2ccoc2cc2oc(=O)ccc12	n	n	n	n	n	n
CN1CCN(c2ncnc3ccc(-c4cccc(C#N)c4)cc23)CC1	n	n	n	n	n	n
CCn1c(CSc2nccn2C)nc2cc(C(=O)O)ccc21	2.7e-08M	1.7e-08M	n	1.1e-08M	n	1.1e-08M
CCOC(=O)c1c(C)[nH]c(C=Nc2ccccc2)c1O	u	n	n	n	n	1.73e-08M
CCCCOc1ccc(-c2c(C#N)c(N)nc(SCC(N)=O)c2C#N)cc1	u	u	n	n	n	1.01e-08M
Cc1cc(C)c(S(=O)(=O)N(CC(=O)N2CCOCC2)C2CCCCC2)c(C)c1	n	n	n	n	n	n
Nc1ccc(C(=O)O)c(O)c1	n	n	n	n	n	u
CCCn1c(=NC(=O)c2ccncc2)c(C#N)cc2c(=O)n3cccc(C)c3nc21	n	n	n	n	n	1.2e-08M
CN(C)S(=O)(=O)c1ccc2c(c1)/C(=C/c1cc3c([nH]1)CCCC3)C(=O)N2	n	n	n	n	n	1.9e-08M
CC(=O)Nc1nc(NC(C)=O)c2[nH]c(CO)nc2n1	n	n	n	n	n	n
Cn1cc(C2=C(c3ccc(Cl)cc3Cl)C(=O)NC2=O)c2ccccc21	n	u	2.72e-08M	u	n	4.98e-07M
CC(=O)[C@@H]1[C@@H]2C(=O)N(Cc3ccccc3)C(=O)[C@@H]2C2c3ccccc3C=CN21 (some centres undefined)	n	n	n	n	n	1.5e-08M
Cc1ccc(C(=O)[C@@H]2[C@@H]3[C@@H](C(=O)[C@@H]4OC[C@H]3O4)[C@@H]3C=Cc4ccccc4N23)cc1	n	n	n	n	n	n
COc1ccc2c(C)cc(SCC(=O)N3CCOCC3)nc2c1	n	n	u	n	n	5.88e-08M
N#CC1=C(N)Oc2n[nH]c(-c3cccs3)c2C1c1ccco1 (centres undefined)	u	u	u	u	n	1e-07M
Cc1c(N=Cc2ccc(Cl)o2)c(=O)n(-c2ccccc2)n1C	n	n	n	n	n	u
CC(=Nc1cccc(O)c1)c1sc2ccccc2c1O	n	n	n	n	n	1.91e-08M
O=c1c(-c2cccs2)nc2cncnc2n1Cc1ccc(F)cc1	n	n	n	n	n	u
Cc1ccnn2c(-c3ccccc3)c3c(=O)n(C)c(=O)n(C)c3c12	n	n	n	n	n	1.18e-08M
C=CCN1C(=O)C2(c3ccccc31)C1CCCC=C1C(C#N)=C(N)C2(C#N)C#N (centres undefined)	n	n	n	n	n	n
CCNc1ncc2nc(-c3cccs3)c(=O)n(CCC#N)c2n1	n	n	n	n	n	1.43e-08M
O=C(c1csnn1)N1CCC2(CC1)CCN(C(c1ccccc1)c1ccccc1)CC2	n	n	n	n	n	n
